From the supplement of paper PMC3545927
Some of the results follow. How many sequences the whole screen found active is unknown.

B1: HC1309 (peptide)
chain: CALVETWKKPAGNASASA
B2: HC1163 (peptide)
chain: CAGIPFVSCQAGNASASA
B3: HC2438 (peptide)
chain: CATREVPCHRAGNASASA
B4: HC216 (peptide)
chain: CADPRRRSRNAGNASASA
B5: HC1662 (peptide)
chain: CAVGIYLLPNAGNASASA
B6: FS-1357 (peptide)
chain: CALINVRKRNAGNASASA
B7: HC1446 (peptide)
chain: CAKGGRKPARAGNASASA
B8: TR6 (peptide)
chain: CALGIRSFRNAGNASASA
B9: FS-1356 (peptide)
chain: CALGGRRKRNAGNASASA
B10: FS-340 (peptide)
chain: CAKGGRRSRNAGNASASA
B11: HC1452 (peptide)
chain: CAPDLGVRVCAGNASASA
B12: FS-3220 (peptide)
chain: CARFDRSSGPAGNASASA
B13: FS-1892 (peptide)
chain: CARFRRDLVKAGNASASA
B14: FS-2386 (peptide)
chain: CARVFRQVEKAGNASASA
B15: FS-2490 (peptide)
chain: CARFRREVEKAGNASASA
B16: FS-2013 (peptide)
chain: CARFDRSVEKAGNASASA
B17: FS-3006 (peptide)
chain: CARNIRSGVHAGNASASA
B18: HC2261 (peptide)
chain: CAEVVTSTWNAGNASASA
B19: HC570 (peptide)
chain: CAGGVVLVGLAGNASASA
B20: FS-1364 (peptide)
chain: CALPSRETRYAGNASASA
B21: FS-424 (peptide)
chain: CAGDSRQRRLAGNASASA
B22: FS-55 (peptide)
chain: CALPSRLRRMAGNASASA
B23: FS-895 (peptide)
chain: CAWQRRLRRLAGNASASA
B24: FS-1572 (peptide)
chain: CASRGRLRRLAGNASASA
B25: FS-769 (peptide)
chain: CAFLTRLRRPAGNASASA
B26: FS-1118 (peptide)
chain: CAEPRRQRRLAGNASASA
B27: HC1655 (peptide)
chain: CAPRWIWFCLAGNASASA

Target: furin, P09958
Assay: furin cleavage Z-score vs untreated control; higher = more cleavage, active = 3.5 or more, inactive = 1 or less, 8 variable residues between constant flanks
Procedure, shortened: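 Peptides 8 residues long, fused to a cDNA oligonucleotide, were fixed to magnetic beads by the N-terminus and exposed to purified furin. The 0.01 ml reactions contained 50 mM HEPES pH 7.5 with CaCl2 and NaCl at 1:10 enzyme:substrate and ran 7.5, 15 or 30 min. For the cleavage Z-score, log counts of sequenced released DNA were compared with furin-free reactions, lowess-adjusted and scaled by median absolute deviation.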

furin, P09958, sequence (P09958 whole entry): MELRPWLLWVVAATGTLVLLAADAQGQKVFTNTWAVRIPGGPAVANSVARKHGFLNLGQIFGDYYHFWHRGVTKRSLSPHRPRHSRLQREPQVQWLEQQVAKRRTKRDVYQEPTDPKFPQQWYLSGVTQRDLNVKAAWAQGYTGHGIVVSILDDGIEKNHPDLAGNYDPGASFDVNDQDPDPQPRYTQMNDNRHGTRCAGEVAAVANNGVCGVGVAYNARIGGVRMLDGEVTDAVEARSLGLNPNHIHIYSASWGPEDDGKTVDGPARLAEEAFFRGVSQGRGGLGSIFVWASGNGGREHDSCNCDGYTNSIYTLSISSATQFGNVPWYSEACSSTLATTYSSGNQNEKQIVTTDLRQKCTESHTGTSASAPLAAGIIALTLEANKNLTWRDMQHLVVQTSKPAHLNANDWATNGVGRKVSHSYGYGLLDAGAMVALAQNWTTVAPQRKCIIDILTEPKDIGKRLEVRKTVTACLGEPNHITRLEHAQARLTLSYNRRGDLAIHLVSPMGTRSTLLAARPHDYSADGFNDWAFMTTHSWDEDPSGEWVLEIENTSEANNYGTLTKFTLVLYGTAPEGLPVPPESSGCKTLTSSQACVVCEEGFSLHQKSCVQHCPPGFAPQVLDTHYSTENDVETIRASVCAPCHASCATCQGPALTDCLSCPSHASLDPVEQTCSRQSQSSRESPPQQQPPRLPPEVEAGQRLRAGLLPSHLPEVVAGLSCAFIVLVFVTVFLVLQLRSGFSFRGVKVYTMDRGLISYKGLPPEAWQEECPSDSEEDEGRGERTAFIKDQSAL

| Sequence | furin cleavage Z-score (7.5 min) | furin cleavage Z-score (15 min) | furin cleavage Z-score (30 min) |
| --- | --- | --- | --- |
| B1 | 0.819 (inactive) | 0.268 (inactive) | -0.773 (inactive) |
| B2 | -0.0749 (inactive) | 0.44 (inactive) | -1.36 (inactive) |
| B3 | 0.921 (inactive) | 2.06 | 2.03 |
| B4 | 4.59 (active) | 5.65 (active) | 5.55 (active) |
| B5 | 0.402 (inactive) | 0.33 (inactive) | -0.482 (inactive) |
| B6 | 0.912 (inactive) | 2.51 | 1.58 |
| B7 | -0.269 (inactive) | -0.328 (inactive) | -1.51 (inactive) |
| B8 | 1.49 | 1.8 | -0.165 (inactive) |
| B9 | 11.1 (active) | 12.5 (active) | 7.53 (active) |
| B10 | 4.05 (active) | 5.15 (active) | 6.68 (active) |
| B11 | -1.67 (inactive) | -0.653 (inactive) | -0.786 (inactive) |
| B12 | -0.295 (inactive) | 1.66 | 0.428 (inactive) |
| B13 | 3.6 (active) | 6.06 (active) | 7.08 (active) |
| B14 | -1.6 (inactive) | -2.06 (inactive) | -1.6 (inactive) |
| B15 | 9.16 (active) | 8.26 (active) | 9.23 (active) |
| B16 | 2.17 | 0.744 (inactive) | 3.51 (active) |
| B17 | -0.391 (inactive) | -0.599 (inactive) | -0.61 (inactive) |
| B18 | -0.954 (inactive) | 1.01 | 0.548 (inactive) |
| B19 | -0.221 (inactive) | 0.261 (inactive) | -0.661 (inactive) |
| B20 | 2.17 | 1.29 | -0.268 (inactive) |
| B21 | -0.0244 (inactive) | 0.999 (inactive) | 0.163 (inactive) |
| B22 | 9.43 (active) | 11.4 (active) | 8.99 (active) |
| B23 | 3.85 (active) | 5.94 (active) | 6.13 (active) |
| B24 | 4.39 (active) | 6.32 (active) | 6.52 (active) |
| B25 | -0.966 (inactive) | -0.023 (inactive) | 0.341 (inactive) |
| B26 | 3.93 (active) | 4.47 (active) | 4.27 (active) |
| B27 | 2.54 | 0.216 (inactive) | 2.32 |
